Laboratory results as given in PubChem BioAssay (NCI).
About 83,000 compounds went through this panel and 20% of them were active in at least one assay; those are over-represented in the sample as a whole.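 In brief: 96-well plates, 48 h treatment, single concentration, percent growth endpoint.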 Unmarked numbers belong to inactive results. Activity calls are given as the source filed them.

The compounds below were run on OVCAR-4 ovarian (assay: NCI-60 one-dose screen, 48 h (100 = growth as untreated, 0 = no growth, -100 = all killed)). Details: 10 µM unless noted.
Method: Growth inhibition of the OVCAR-4 human tumor cell line is measured as a screen for anti-cancer activity. Cells are grown in 96 well plates and exposed to the test compound for 48 hours. Compounds are tested at a single concentration, which is 10^-5 M for most compounds. The reported endpoint is percent growth (GI% or GIPRCNT), where numbers from 0 - 100% represent growth inhibition, and numbers from -100% - 0 represent cell death. For example, a value of 40 represents 60% growth inhibition. A value of 0 means no net growth occurred over the course of the experiment. A value of -40 indicates 40% of cells at the beginning of the experiment died by the end of the experiment. A value of -100 means all cells are dead at the end of the experiment.
NCI-60 Human Tumor Cell Lines Screen was performed using the standard one-dose NCI protocol, which is described in more detail at https://dtp.cancer.gov/discovery_development/nci-60/default.htm.
Compounds with GIPRCNT values below 10 were considered active. Activity score was based on GIPRCNT using the following formula: […]
Score is 0 for GIPRCNT values of 100 or above, 50 for GIPRCNT values of 0, and 100 for GIPRCNT values of -100.

Row | SMILES | growth
1 | C=CCCCN=C=S | 88.8%
2 | COP(=S)(N1CC1)N1CC1 | 111%
3 | COC(=O)[C@@H](C)C[C@H](Cc1ccccc1)NC(=O)c1csc([C@@H](C[C@H](C(C)C)N(C)C(=O)[C@@H](NC(=O)CN(C)C)C2CC2)OC(C)=O)n1 | 54.4%
4 | COC(=O)[C@@H](C)C[C@H](Cc1ccccc1)NC(=O)c1csc([C@@H](C[C@H](C(C)C)N(C)C(=O)[C@@H](NC(=O)[C@H]2CCCCN2C)C(C(F)(F)F)C(F)(F)F)OC(C)=O)n1 | 43.7%
5 | COC(=O)[C@H](C[C@H](Cc1ccccc1)NC(=O)c1csc([C@@H](C[C@H](C(C)C)N(C)C(=O)[C@@H](NC(=O)[C@H]2CCCCN2C)C(C)C)OC(C)=O)n1)NC(=O)OCc1ccccc1 | 40.4% [8.5 µM]
6 | CCCCCCCCCCCCCCCCCC1OC[C@H](COC(=O)O[C@@H](C(=O)O[C@H]2C[C@@]3(O)[C@@H](OC(=O)c4ccccc4)[C@@H]4[C@]5(OC(C)=O)CO[C@@H]5C[C@H](O)[C@@]4(C)C(=O)[C@H](OC(C)=O)C(=C2C)C3(C)C)[C@@H](NC(=O)c2ccccc2)c2ccccc2)O1 (stereo not given in full) | 75.5%
7 | CCN1C(=O)C(=C/C=C/c2ccccc2)C(=O)N(CC)C1=O | 111%
8 | CC(=O)O[C@H](C[C@H](C(C)C)N(C)C(=O)[C@@H](NC(=O)[C@H]1CCCCN1C)C(C)C)c1nc(C(=O)N[C@@H](Cc2ccccc2)C[C@H](C)C(=O)O)c(C(C)C)s1 | 46.9%
9 | COc1ccc(C2=N[C@@H](Cc3ccccc3)C(=O)Nc3ccsc32)cc1 | 69.9%
10 | CNC12C3C4C1C1C2C3C41C(=O)N[C@H](C(=O)N(C)[C@H](C[C@@H](OC(C)=O)c1nc(C(=O)N[C@@H](Cc2ccccc2)C[C@H](C)C(=O)OC)cs1)C(C)C)C1CC1 (stereo not given in full) | 44.5%
11 | CC(=O)Oc1ccccc1C(=O)NCCC[Se]C#N | 57.2%
12 | O=P1(NCCCl)OCCCN1CCCl (stereo not given) | 112%
13 | CC(C)CCC(=O)O[C@H]1CC[C@H]2[C@@H]3CCC4=CC(=O)CC[C@]4(C)[C@H]3CC[C@]12C | 103%
14 | [Cl][Hg][n]1c(-c2ccco2)nc2ccccc21 | 100%
15 | C[n+]1c(/C=C/c2ccc(N(CCCl)CCCl)cc2)sc2ccccc21 | 72.9%
16 | C[N+](C)(C)Cc1cc(Cl)ccc1O | 92.8%
17 | NC1CC2CCCCC2CC1(O)c1ccccc1 (stereo not given) | 102%
18 | O=[N+]([O-])c1cc([N+](=O)[O-])c(Cl)cc1Cl | -99% (active)
19 | Cc1ccc(C(Cc2ccccc2)NCCO)cc1 (stereo not given) | 94.7%
20 | O=C1CCC2(O)[C@@H]3Cc4ccc(O)c5c4[C@]2(CCN3Cc2ccoc2)C1O5 (stereo not given in full) | 105%

Row | SMILES | growth
21 | COC(=O)[C@@H](C)C[C@H](Cc1ccccc1)NC(=O)c1csc([C@@H](C[C@H](C(C)C)N(C)C(=O)[C@@H](NC(=O)[C@H]2CCCN2C)C2CC2)OC(C)=O)n1 | 51.6%
22 | CC(C)(C)N1CC1C#N (stereo not given) | 119%
23 | C[C@]12C[C@@H](CO)[C@H](O)C[C@@H]1CC[C@@H]1[C@@H]2CC[C@]2(C)[C@@H](O)CC[C@@H]12 | 105%
24 | CCCCCCCC(=O)OCC(=O)[C@]1(O)Cc2c(O)c3c(c(O)c2[C@@H](OC2CC(N)C(O)C(C)O2)C1)C(=O)c1c(OC)cccc1C3=O (stereo not given in full) | -72.1% (active)
25 | NC(=O)c1c(Br)n(C2OC(CO)C(O)C2O)c2ncnc(N)c12 (stereo not given) | 16.1%
26 | C[C@]12CC[C@H]3[C@@H](C[C@@H]4SC(Nc5ccccc5)=N[C@@]45CC(O)CC[C@]35C)[C@@H]1CCC2O (stereo not given in full) | 64.1%
27 | O=C(Nc1ccc(Br)cc1)c1cc(Br)cc(Br)c1O | 19.7%
28 | CC(=O)O[C@H](C[C@H](C(C)C)N(C)C(=O)[C@@H](NC(=O)[C@H]1CCCCN1C)C(C)C)c1nc(C(=O)N[C@@H](Cc2ccccc2)C[C@H](C)C(=O)O)c(CCOCc2ccccc2)s1 | 37%
29 | Clc1cccc(N2COOC3(OOC2)C2CC4CC(C2)CC3C4)c1 | 95.3%
30 | O=C(Nc1ccc([N+](=O)[O-])cc1)C(Cl)(Cl)Cl | 103%
31 | CC(=O)O[C@H]1C(=O)[C@@]2(C)[C@H]([C@H](OC(=O)c3ccccc3)[C@]3(O)C[C@H](OC(=O)[C@H](OC(=O)OC[C@H]4COC(C)(C)O4)[C@@H](NC(=O)c4ccccc4)c4ccccc4)C(C)=C1C3(C)C)[C@]1(OC(C)=O)CO[C@@H]1C[C@@H]2O | 55.6%
32 | CCCCCCCC[n+]1ccc2ccccc2c1 | 46.4%
33 | CC(C)(N)Cc1ccccc1 | 112%
34 | Cc1cnc(/C=C/C(=O)O)cc1-c1cc2c(cc1C)C(C)(C)CCC2(C)C | 85.4%
35 | O=[N+]([O-])c1cc(I)cc([N+](=O)[O-])c1 | 79.4%
36 | COc1ccc(/C(C)=C(\c2ccc(OCCN3CCOCC3)cc2)c2ccc(OC(=O)Cc3ccccc3)cc2)cc1 | 106%
37 | COC(=O)CC[C@H](Cc1ccccc1)NC(=O)c1csc([C@@H](C[C@H](C(C)C)N(C)C(=O)[C@@H](NC(=O)[C@H]2CCCCN2C)C(C)C)OC(C)=O)n1 | 52.3%
38 | COc1cc2c(=O)n(C3CCCCCCC3)c3c4cc[nH]c4ncc3c2cc1OC | -9.58% (active)
39 | COc1ccc(/C=C\c2cc(OC)c(OC)c(OC)c2)c(NS(=O)(=O)c2ccc(C)cc2)c1O | 31.5%
40 | COC(=O)[C@@H](C)C[C@H](Cc1ccccc1)NC(=O)c1csc([C@@H](C[C@H](C(C)C)N(C)C(=O)C2(NC(=O)[C@H]3CCCCN3C)CC2)OC(C)=O)n1 | 44.5%
